Data from PubChem BioAssay (NCI).
This is part of a sample that, as a whole, favours compounds with a hit. Of some 83,000 tested, about 20% had one in any assay.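 Activity criterion: percent growth below 10, measured after cells in 96-well plates were exposed to a single compound concentration for 48 hours.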 Unmarked numbers belong to inactive results. Activity calls are given as the source filed them.

Columns and labels:
Assay in all cases: NCI-60 one-dose screen, 48 h (100 = growth as untreated, 0 = no growth, -100 = all killed)
SR leukemia = settings: 10 µM
RPMI-8226 leukemia = settings: 10 µM
OVCAR-8 ovarian = settings: 10 µM
OVCAR-4 ovarian = settings: 10 µM
SK-OV-3 ovarian = settings: 10 µM
OVCAR-3 ovarian = settings: 10 µM
HS 578T breast = settings: 10 µM
NCI/ADR-RES ovarian = settings: 10 µM
T-47D breast = settings: 10 µM
BT-549 breast = settings: 10 µM
MDA-MB-435 melanoma = settings: 10 µM
SW-620 colon = settings: 10 µM
MCF7 breast = settings: 10 µM unless noted
HCT-116 colon = settings: 10 µM
HCC-2998 colon = settings: 10 µM
KM12 colon = settings: 10 µM
IGROV1 ovarian = settings: 10 µM
OVCAR-5 ovarian = settings: 10 µM

| SMILES | growth (SR leukemia) | growth (RPMI-8226 leukemia) | growth (OVCAR-8 ovarian) [%] | growth (OVCAR-4 ovarian) [%] | growth (SK-OV-3 ovarian) [%] | growth (OVCAR-3 ovarian) | growth (HS 578T breast) | growth (NCI/ADR-RES ovarian) | growth (T-47D breast) [%] | growth (BT-549 breast) | growth (MDA-MB-435 melanoma) | growth (SW-620 colon) [%] | growth (MCF7 breast) [%] | growth (HCT-116 colon) | growth (HCC-2998 colon) | growth (KM12 colon) | growth (IGROV1 ovarian) [%] | growth (OVCAR-5 ovarian) [%] |
| --- | --- | --- | --- | --- | --- | --- | --- | --- | --- | --- | --- | --- | --- | --- | --- | --- | --- | --- |
| CCc1nc(N)nc(N)c1-c1ccc(Cl)cc1 | 57.3% | 102% | 47.7 | 78.4 | 84 | 116% | 103% | 56.4% | 100 | 67.7% | 35% | 27.2 | 67.8 | 25.4% | 75.9% | 82.5% |  |  |
| COc1cccc(/C=N/NC(=S)NC2CC3CCC2C3)c1O (stereo unspecified) | 3.68% (active) | 46.8% | 40.5 | 19.2 | 46.2 | 6.8% (active) | 25.8% | 15.4% | 35.7 | 79.8% | 76.4% | 57.9 | 37.8 | 24.8% | 96.3% | 69.1% | 67 |  |
| O=C(O)CCC(=O)OC(C1CO1)C(OC(=O)CCC(=O)O)C1CO1 (stereo unspecified) | 101% | 90.4% | 95.9 | 107 | 96.8 | 103% | 113% | 109% | 94 | 108% | 103% |  |  | 99.2% | 108% | 101% | 110 |  |
| Cc1ncc(C#N)c(N)n1 | 92.4% | 103% | 102 | 92.5 | 117 | 110% | 92.3% | 100% |  | 94.4% | 90.2% | 99.9 | 99.7 | 96.7% |  | 104% | 106 |  |
| Cc1cc2nc(CO)[nH]c2cc1C | 122% | 87.9% | 101 | 103 | 108 | 105% | 151% | 107% | 124 | 105% | 109% | 103 | 120 | 108% | 109% | 103% | 108 |  |
| CC(C)(N)COS(=O)(=O)O | 103% | 102% | 102 | 105 | 96.5 | 104% | 99.8% | 114% | 108 | 100% | 94.6% | 101 | 95.5 | 95.4% | 112% | 99.1% | 108 |  |
| CCOC(=O)C(CCC(C)C)C(=O)OCC | 79.7% | 98.8% | 95.6 | 107 | 106 | 109% | 115% | 108% | 100 | 104% | 102% | 102 | 97.5 | 108% | 101% | 104% | 102 |  |
| Nc1nc(OCc2ccccc2)c2[nH]cnc2n1 | 84.9% | 115% |  | 65.9 | 109 | 109% | 93.6% | 108% | 101 | 94.4% | 99.3% | 102 | 95.9 | 95.4% | 104% | 112% | 93.4 | 77.8 |
| C/C=C/CC(C)C(O)C1C(=O)NC(CC)C(=O)N(C)CC(=O)N(C)C(CC(C)C)C(=O)NC(C(C)C)C(=O)N(C)C(CC(C)C)C(=O)NC(C)C(=O)NC(C)C(=O)N(C)C(CC(C)C)C(=O)N(C)C(CC(C)C)C(=O)N(C)C(C(C)C)C(=O)N1C (stereo unspecified) | -0.0306% (active) |  | 38.1 | 29.9 | 40.4 | 17.4% | 45.8% | 31.9% | 23.2 | -14.4% (active) | -6.76% (active) | 31.3 | 18.7 | 8.61% (active) | 1.86% (active) | 17.7% | 43.9 | 32 |
| CC(=O)OCCO | 107% |  | 101 | 100 | 113 | 110% | 115% | 110% | 109 | 109% | 107% | 107 | 96.9 | 103% | 111% | 108% | 113 | 102 |
| O=C(O)CCC(NC(=O)OCc1ccccc1)C(=O)O (stereo unspecified) | 97.5% | 107% |  | 106 | 82.4 | 103% | 107% | 107% | 98.5 | 119% | 104% | 101 | 93 |  | 99.7% | 105% |  | 105 |
| CC1CC(O)CC(C)(C)C1 (stereo unspecified) | 106% |  | 102 | 116 | 103 | 93.5% |  | 110% | 104 | 102% | 101% | 110 | 101 | 99.8% | 109% | 90.3% | 103 | 97.1 |
| C/C(O)=C(\C=N\C(N)=S)C(=O)Nc1ccccc1 | 91.7% |  | 99.7 | 101 | 100 | 108% |  | 110% | 102 | 108% | 110% | 110 | 102 | 102% | 110% | 104% | 103 | 113 |
| CO[C@H]1C[C@@H]2CC[C@@H](C)[C@@](O)(O2)C(=O)C(=O)N2CCCC[C@H]2C(=O)O[C@H]([C@H](C)C[C@@H]2CC[C@@H](O)[C@H](OC)C2)CC(=O)[C@H](C)C=C(C)[C@@H](O)[C@@H](OC)C(=O)[C@H](C)C[C@H](C)/C=C/C=C/C=C1C | 23.7% | 23.8% |  | 33.3 | 45.1 | 55.1% |  | -10.4% (active) | 19.4 | 15.6% | 49% | 58 | 23.8 | 31.1% |  | 60.9% | 11.9 |  |
| C=CCCCCCCCCCOC(C)=O | 91.4% | 101% |  | 103 | 104 | 103% | 99.7% | 107% | 97.9 | 132% | 110% | 105 | 96.2 | 110% | 98.4% | 103% |  | 103 |
| O=C1c2ccccc2C(=O)c2c1ccc(C(=O)O)c2[N+](=O)[O-] | 76.1% |  | 100 | 96 | 108 | 115% | 82.5% | 103% | 105 | 95.5% | 118% | 102 | 89.9 | 104% | 106% | 101% | 105 | 102 |
| Brc1cnc2ccccc2c1 | 103% |  | 104 | 118 | 111 | 99.7% |  | 102% | 108 | 103% | 105% | 95.8 | 101 | 106% | 100% | 100% | 107 | 96.3 |
| c1ccc(/C(=N\N=C(/c2ccccc2)c2cccs2)c2cccs2)cc1 | 87.3% |  | 95 | 97.1 | 105 | 99.7% | 105% | 102% | 86.7 | 102% | 103% | 98 | 96 |  | 101% | 97.1% | 105 | 98.5 |
| COc1cc2cc(c1Cl)N(C)C(=O)C[C@H](OC(=O)[C@H](C)N(C)C(C)=O)[C@]1(C)O[C@H]1[C@H](C)[C@@H]1C[C@@](O)(NC(=O)O1)[C@H](OC)C=C/C=C(\C)C2 | 10.2% | -4.44% (active) |  |  | 36.1 | -42.8% (active) | 9.98% (active) | 3.31% (active) | 74.6 | -21% (active) | -53.3% (active) | 26.5 | 14.2 | -18.6% (active) | -32% (active) | -42.3% (active) |  | 32.4 |
